Each structure is given as a SMILES string. Inconclusive results are not listed. Where a call stands in place of a potency, no number is given. The source made the active and inactive calls. Calls come from the whole dose curve; as a rule, active = well fitted inhibition curve with a large enough effect; inconclusive = small, poorly fitted or top-dose-only effect; inactive = no such curve, though single readings can be large or run the other way.
Potency is the fitted concentration of half-maximal effect.

This test in a line: Primary fluorescence-based thiol-reactive (MSTI) qHTS assay for identification of artifact compounds. (AID 1845221).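 For activity change, negative = thiol reactive: thiol-reactive compounds lower the probe fluorescence signal.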 Note: nearly all actives have a fitted effect of over 65% in size. As to conditions: MSTI thiol-reactivity probe, 1 h; series mostly up to 53.8 µM. From the text: PI: Alexander Tropsha Ph.D.
UNC Eshelman School of Pharmacy
University of North Carolina, Chapel Hill, North Carolina
Hits from high-throughput screening (HTS) of chemical libraries are often false positives due to their interference with the assay detection technology. In response to this problem, we generated the largest publicly available library of chemical liabilities and developed a free webtool to predict HTS artifacts, both of which are described herein. More specifically, we generated, curated, and integrated HTS datasets for thiol reactivity, redox activity, and luciferase (firefly and nano) activity. Using these curated datasets, we developed and validated several Quantitative Structure-Interference Relationship (QSIR) models to predict nuisance behavior. […] These models were employed for virtual profiling of the National Center for Advancing Translational Science's (NCATS) in-house library, and 256 compounds for each assay were selected for the experimental validation of nuisance behavior. The BA for these external predictions ranged from 58 to 78% for compounds within the applicability domains of the models. […] The models developed in this study, along with aggregation models previously developed by our group (SCAM Detective) were implemented in "Liability Predictor," an online tool which may be used as part of chemical library design or for triaging HTS hits. Both the models and the curated datasets are publicly available at https://liability.mml.unc.edu/.
SEQUENCE No. (e.g., 1, 2, 3, etc.); […] (e.g., Cells, Incubation, Reagent, etc.); VALUE; DESCRIPTION.
1; Reagent; 4 uL; […].
2; Compounds and control; 16 nL; Kalypsis pin tool (Wako USA) equipped with a 1536-well pin head.
4; Detection; Fluorescence, ViewLux microplate reader, 525 nm excitation, 598 nm emission.
NOTES (numbers refer to Sequence numbers above)
1. Assays determining (E)-2-(4-mercaptostyryl)-1,3,3-trimethyl-3H-indol-1-ium (MSTI) reactivity were performed as previously described in the literature with modifications for the quick identification of compounds reacting with thiol. In brief, 4 uL of MSTI or positive control Acetyl-MSTI (final concentrations of 4 uM and 4 uM, respectively) in assay buffer (2% DMSO in 1X PBS pH 7.4) was dispensed into all wells of a 1536-well assay plate (solid-bottom black plate; Greiner Bio One, Monroe, NC).
2. A Wako Pin-tool (Wako Automation, Richmond, VA) was used to transfer 16 nL of compounds (consisting of 7-plates in qHTS format, final concentration range 18.3 nM to 114 uM) or control MLS001163887 (final concentration range 1.22 nM to 40 uM).
3. Plates were centrifuged (121xg, 15 seconds) and incubated for 1 hour at room temperature protected from light.
4. Samples were read for fluorescence (Ex/Em = 525(20)/598(25) nm) on a ViewLux CCD imager (PerkinElmer). Data were normalized to Acetyl-MSTI (0% activity) and MSTI (100% activity) and the resulting percent inhibition data were fitted to a 4-parameter Hill equation using NCATS in-house software.
A general note: qHTS replaces the single test concentration by a dilution series.
Take `COC(=O)N1CCN(C(=O)Cc2ccc(Cl)c(Cl)c2)[C@@H](CN2CCCC2)C1`: the Potency result is “inactive”.

For the molecule `CCCN1CCO[C@H]2c3cc(O)ccc3OC[C@@H]21`, the Potency result is “inactive”.

Consider `C[C@@]12C[C@@H](c3ccoc3)OC(=O)C1CC[C@]1(C)[C@H]2[C@H]2C=C[C@]1(O)C(=O)O2` (stereo not given in full), for which the Potency entry is “inactive”. For the molecule `CCCCCCn1c(=O)c(C(=O)Nc2ccc(C(=O)OCCC)cc2)c(O)c2ccccc21`, the activity change, negative = thiol reactive is -6.91% [at 11.5 µM] (inactive). Take `COC1CC(O[C@H]2CC[C@@]3(C)C(=CCC4C3C(O)[C@@H](O)[C@]3(C)[C@@H](C(C)=O)CC[C@]43O)C2)OC(C)C1OC1CC(OC)C(OC2OC(C)C(O)C(O)C2O)C(C)O1` (stereo not given in full): the activity change, negative = thiol reactive is 105% [at 11.5 µM] (inactive). The same measure, in the same setting: then `Oc1ccc2c3c1O[C@H]1[C@H](N(CCCl)CCCl)CC[C@@]4(O)[C@@H](C2)N(CC2CC2)CC[C@]314`, with 7.36% [at 11.5 µM] (inactive). As for `C=C[C@H]1CN2CC[C@H]1C[C@@H]2[C@@H](O)c1ccnc2ccccc12`, the Potency result is “inactive”. As for `CCN1CC2(COC)C3[C@@H](OC)C4C1C3(C1C[C@]3(O)[C@H](OC(=O)c5ccccc5)C1[C@]4(OC(C)=O)[C@@H](O)[C@@H]3OC)[C@H](OC)C[C@H]2O` (stereo not given in full), the Potency entry was “inactive”. For the molecule `Cc1c(Cl)cccc1S(=O)(=O)Nc1nc(CC(=O)N2CCN(C)CC2)cs1`, the Potency entry was “inactive”. Still for that read-out and setting: then `C1=C2CCCN[C@H]2[C@@H]2C[C@H]1[C@H]1CCCCN1C2`, with “inactive”. For the molecule `C[C@H](NC(=O)Cc1cc(F)cc(F)c1)C(=O)N[C@@H]1N=C(c2ccccc2)c2ccccc2N(C)C1=O`, the Potency result was “inactive”. As to `Cn1ncnc1COc1nn2c(-c3c(F)cccc3F)nnc2cc1C1CCC1`, the Potency result is “inactive”. The same measure, in the same setting: then `CCCCCOc1cc2c(cc1-c1cc(/C=C/C(=O)O)ccc1O)C(C)(C)CCC2(C)C`, with “inactive”; and `CC(=O)OC1CC(O)C2(C)C(CC(OC(C)=O)C3(C)C2CCC2(C)C(c4ccoc4)C(=O)C4OC423)C1(C)C` (stereo not given), with “inactive”; and `COC(=O)C1(C)CCC(=O)C2(C)c3c(O)cc(C(C)C)cc3C(O)C(OC(C)=O)C12` (stereo not given), with “inactive”.

In the case of `C[C@]12CC[C@H]3[C@@H]([C@H](O)CC4=CC(=O)CC[C@@]43C)[C@@H]1CC[C@@H]2O`, the Potency entry was “inactive”.

For the molecule `O=C1C[C@@H]2OCC=C3CN4CC[C@]56c7ccccc7N1[C@H]5[C@H]2[C@H]3C[C@H]46`, the Potency result is “inactive”. Regarding `CN[C@H]1[C@H](O)[C@H](O[C@@H]2[C@@H](O)[C@H](O[C@H]3O[C@H]([C@H](C)O)[C@@H](O)[C@H](O)[C@H]3N)[C@@H](N)C[C@H]2N)OC[C@@]1(C)O`, the Potency result is “inactive”. As for `CC(C)[C@@H](CN1CC[C@@](C)(c2cccc(O)c2)[C@@H](C)C1)NC(=O)[C@H]1Cc2ccc(O)cc2CN1`, the Potency entry is “inactive”. For the molecule `C=CC(C)(C)c1[nH]c2cccc3c2c1C[C@@H]1[C@@H]3[C@@H](OC(C)=O)[C@H](C)CN1C`, the Potency entry was “inactive”. In the case of `CCC(C)(OC(C)=O)C(=O)O[C@H]1[C@H](OC(C)=O)C[C@@H]2[C@@](C)([C@@H]3C[C@H]4C=CO[C@H]4O3)[C@H](C)C[C@H](OC(C)=O)[C@@]2(COC(C)=O)[C@@]12CO2` (stereo not given in full), the Potency entry was “inactive”. Consider `CN1CCC[C@@H]1Cc1c[nH]c2ccc(Nc3ncccc3[N+](=O)[O-])cc12`, for which the Potency was 1.68 µM (active). For the molecule `C=C[C@H]1[C@H](O[C@@H]2O[C@H](CO)[C@@H](O)[C@H](O)[C@H]2O)OC=C2C(=O)OCC[C@H]21`, the Potency result was “inactive”. As to `OC1(c2ccc(Cl)cc2)c2ccccc2C2=NCCN21` (stereo not given), the Potency entry was “inactive”.

Regarding `Clc1ccc(N2C[C@H]3CC[C@@H](C2)N3)nn1`, the Potency entry is “inactive”.

As for `CC[C@H]1CN2CC[C@H]1C[C@H]2[C@H](O)c1ccnc2ccc(OC)cc12`, the Potency result is “inactive”.

As to `COc1ccccc1CN[C@H]1C2CCN(CC2)[C@H]1C(c1ccccc1)c1ccccc1`, the Potency entry is “inactive”.

For the molecule `CC(C)=C1CC[C@]23CO[C@H](C2)[C@@](O)(C(=O)O)CCC13` (stereo not given in full), the Potency result was “inactive”. For `Cc1cn(C[C@H](N)C(=O)O)c(=O)n(Cc2cc(-c3ccccc3)sc2C(=O)O)c1=O`, the Potency result was “inactive”.

Take `C[C@H]1O[C@@H](O[C@H]2C[C@@H](O)[C@]3(CO)C4C(CC[C@]3(O)C2)[C@@]2(O)CC[C@H](C3=CC(=O)OC3)[C@@]2(C)C[C@H]4O)[C@@H](O)[C@@H](O)[C@H]1O` (stereo not given in full): the Potency entry is “inactive”.

With `Cc1cccc(NC(=O)N[C@@H]2N=C(c3ccccc3)c3ccccc3N(C)C2=O)c1`, the Potency result was “inactive”. `CC[C@H]1CN2CC[C@H]1C[C@@H]2[C@@H](O)c1ccnc2ccc(OC)cc12`: the Potency result was “inactive”. On the same count and under the same terms, then `COc1cc(C)[nH]c(=O)c1CNC(=O)c1c(C)n([C@H](C)C2CCOCC2)c2ccccc12`, with “inactive”. Turning to `C/C=C(\C)C(=O)OC1CC2C(CC=C3CC(OC4CC(OC)C(OC5CC(OC)C(OC6OC(C)C(OC7OC(CO)C(O)C(O)C7O)C(OC)C6O)C(C)O5)C(C)O4)CCC32C)C2(O)CCC(C(C)=O)C12C` (stereo not given), the activity change, negative = thiol reactive was 19.1% [at 11.5 µM] (inactive). In the case of `CC(C)(C)c1cc(C(C)(C)C)c2c(c1)C(O)(C(F)(F)F)C(=O)O2` (stereo not given), the Potency was 9.47 µM (active). For the molecule `CC(C)C1(OO)C=C2C(=O)CC3C(C)(C(=O)O)CCCC3(C)C2CC1` (stereo not given), the Potency result was “inactive”.

On to `CCOc1ccccc1-n1c(C(C)N2CCN(C(=O)COc3ccc(Cl)cc3)CC2)nc2ccccc2c1=O` (stereo not given), for which the Potency entry was “inactive”.

As for `C/C=C(\C)C(=O)O[C@H]1[C@H](OC(C)=O)[C@]2(CO)[C@H](O)[C@H](O)[C@]3(C)C(=CCC4[C@@]5(C)CC[C@H](O[C@@H]6O[C@H](C(=O)O)[C@@H](O)[C@H](O[C@@H]7OC[C@H](O)[C@H](O[C@@H]8OC[C@H](O)[C@H](O)[C@H]8O)[C@H]7O)[C@H]6O[C@@H]6O[C@H](CO)[C@@H](O)[C@H](O)[C@H]6O)C(C)(C)C5CC[C@]43C)[C@@H]2CC1(C)C` (stereo not given in full), the activity change, negative = thiol reactive is 214% [at 11.5 µM] (inactive). With `C/C=C(\C)C(=O)OC1CC2C(C)(C)OC(=O)CC(OC(C)=O)C2(C)C2CC(OC(=O)C(C)C)C3(C)C(c4ccoc4)CC4OC43C12C` (stereo not given), the Potency result was “inactive”.

Turning to `CC(=O)OC12C(O)C(C)C3(O)C4C=C(C)C(=O)C4CC(CO)=CC3C1C2(C)C` (stereo not given), the Potency result is “inactive”.

(Values after PubChem BioAssay (NCATS).)
